# According to PubChem BioAssay AID504660 (National Center for Advancing Translational Sciences (NCATS), 2011):
# “And” between values parts separate entries of the source, which are not always exact repeats. Identical values can stand only once. The whole screen tested about 360,000 compounds, of which about 3,700 (1%) were called active. For the sample, actives were picked, then their nearest neighbours and some compounds at random. Unmarked numbers belong to inactive results. No stated cut-off is given here; in the data, active means activation above about 30%; inactive means the rest.
# Molecular target: D(1A) dopamine receptor (Homo sapiens) (UniProt P21728)
# Sequence (P21728 whole entry, looked up): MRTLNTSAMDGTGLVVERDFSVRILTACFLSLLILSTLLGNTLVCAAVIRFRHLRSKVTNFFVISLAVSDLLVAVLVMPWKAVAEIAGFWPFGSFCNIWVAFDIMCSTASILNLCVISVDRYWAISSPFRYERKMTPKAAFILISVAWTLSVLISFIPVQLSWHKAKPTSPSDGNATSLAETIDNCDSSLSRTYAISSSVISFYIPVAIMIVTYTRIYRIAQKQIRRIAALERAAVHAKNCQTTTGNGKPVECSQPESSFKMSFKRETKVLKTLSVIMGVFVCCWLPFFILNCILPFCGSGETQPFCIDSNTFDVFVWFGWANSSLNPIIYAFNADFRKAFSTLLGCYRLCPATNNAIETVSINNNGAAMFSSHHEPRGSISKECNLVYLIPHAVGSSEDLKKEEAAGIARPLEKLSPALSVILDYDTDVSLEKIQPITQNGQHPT
# Assay: Allosteric Agonists of the Human D1 Dopamine Receptor: qHTS; further: 0% is about no effect
# Details: HEK293 T-REx D1 cells, calcium flux, agonist mode; at 2 µM; stronger effect = higher value
# In short: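 Tetracycline-induced HEK293 TREx D1 cells, force-coupled to calcium signalling, were dye-loaded with a no-wash calcium kit. Compound was pin-added after a 10 s baseline. Fluorescence was read kinetically at 1 cycle/s for 180 s, with calcium rises flagged as agonism.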
row,Structure (SMILES),activation
1,C=CCSc1nsc(NC(=O)Nc2cccc(C(C)=O)c2)n1,34.2% (active)
2,Cc1ccc2c(=O)c(C(=O)c3ccc(Cl)cc3)cn(CC(=O)NC3CCCCC3)c2n1,1.93%
3,Cc1ccc(NC(=O)C2CCCN2S(=O)(=O)c2cccc3cccnc23)c(C)c1 (configuration not stated),-0.331% and 2.62%
4,COc1ccc(C(=O)CSc2c(C(C)C)cnc3c2c(=O)n(C)c(=O)n3C)cc1,2.45%
5,COc1cccc(CNCCc2c[nH]c3ccccc23)c1OCc1ccccc1F,18.2%
6,c1ccc2cc(OCCN3CCCC3)ccc2c1,5.59%
7,COc1cc(CNCCSc2nnnn2C)ccc1OCc1ccc(Cl)cc1Cl,48.2% (active)
8,CCOc1ccc(CN2CCCN(C)CC2)cc1,1.05%
9,CCOC(=O)c1cc(NC(=O)c2ccc(Cl)cc2)c(=O)oc1-c1ccccc1,3.05%
10,Cc1ccc(Nc2c(-c3ccc(N(C)C)cc3)nc3nc[nH]n23)cc1,39.9% (active)
11,COc1ccc(OCC(O)CN(C)C(=O)C(C)Oc2ccccc2)cc1 (configuration not stated),3.18%
12,COc1cc(OC)c(N2CC(C(=O)Nc3cc(Cl)ccc3N3CCOCC3)CC2=O)cc1Cl (configuration not stated),6.25%
13,CNCC[C@H](Oc1ccc(C(F)(F)F)cc1)c1ccccc1,111% (active)
14,Cc1cc2n(n1)C(c1cc(C(C)(C)C)c(O)cc1O)Nc1ccccc1-2 (configuration not stated),38.8% (active)
15,O=C(Nc1nnc(S(=O)(=O)N2CCCc3ccccc32)s1)c1cccc(F)c1,0.00305%
16,CCc1ccc(Nc2nn3c(=O)c4cc5c(cc4nc3s2)OCO5)cc1,0.763%
17,CCOC(=O)C1CCN(S(=O)(=O)c2c(C)noc2C)CC1,0.879%
18,Cc1ccc(C)c(NC(=O)Cn2ccn(-c3ccc(F)cc3)c(=O)c2=O)c1,10.6%
19,COc1ccc(CNC(=O)c2ccc(NC(=O)N3CC4CCCN4c4ccccc43)cc2)cc1 (configuration not stated),0.101%

row,Structure (SMILES),activation
1,Cc1cc(S(=O)(=O)c2cc3ccc(O)c(C)c3oc2=O)ccc1F,56.6% (active)
2,Cc1ccccc1NC(=O)Cn1c(=O)n(CC2CCC(C(=O)NCCc3ccccc3)CC2)c(=O)c2ccccc21 (configuration not stated),0.988%
3,COc1ccc(OCCCn2cccc2/C=C2/C(=N)N3OC(C)=CC3=NC2=O)cc1,1.18%
4,CCc1cc2c(-c3ccccc3)cc(=O)oc2c2c1OCN(Cc1ccc(C)cc1)C2,10.6%
5,CC(=O)c1ccc(NC(=O)CSc2nnc(NC(=O)Nc3ccccc3)s2)cc1,2.71%
6,CC1CN(C(=O)CN2C(=O)NC(C)(c3ccccc3)C2=O)CC(C)O1 (configuration not stated),0.601%
7,O=C(Nc1cc(Cl)cc(Cl)c1)c1ccc2c(c1)N(Cc1cccc(Cl)c1)C(=O)c1ccccc1S2=O (configuration not stated),6.19%
8,Cc1ccc2c(=O)oc(N(C)C)nc2c1,1.52%
9,CN(C)CCCNC(=S)N1CCN(c2nc(-c3ccccc3)cs2)CC1,32.3% (active)
10,O=C(NCCc1ccccc1)c1ccc2c(c1)N(Cc1ccccc1)C(=O)c1ccccc1S2(=O)=O,5.9%
11,CC1CCN(S(=O)(=O)c2ccc3c(c2)N(CC(=O)NCCc2ccccc2)C(=O)CO3)CC1,1.33%
12,Cc1cccc(OCCSc2nc3ccc(NC(=O)COc4ccccc4C)cc3s2)c1,14.8%
13,CCC(=O)NC(=S)Nc1ccc(NC(=O)c2ccco2)c(Cl)c1,42.4% (active)
14,O=C(Nc1ccc(F)cc1F)c1cnn(-c2ccc(F)cc2)c1-n1cccc1,2.54%
15,Cc1ccc(N2CC(NC(=O)Cc3cccs3)CC2=O)cc1 (configuration not stated),-0.478%
16,COc1ccccc1N1CCN(C(CNC(=O)C(=O)NCc2ccc(C)cc2)c2cccnc2)CC1 (configuration not stated),3.64%
17,O=[S+]([O-])(c1ccc(OC(F)(F)F)cc1)N1CCN([S+](=O)([O-])c2ccc3c(c2)OCCO3)CC1,4.97%
18,CCCCCN(C(=O)NC(=O)Nc1ccccc1C)S(C)(=O)=O,4.03%
19,COC(=O)c1ccccc1NC(=O)c1ccc(C#N)cc1,1.68%

row,Structure (SMILES),activation
1,CCCC(C)C(=O)Nc1ccc(NC(C)=O)cc1 (configuration not stated),2.66%
2,COc1ccc(OC)c(-c2nc(C(N)=O)c3c(n2)n(-c2ccc4c(c2)OCO4)c(=O)n3C)c1,-1.26%
3,CS(=O)(=O)c1ccc(-c2nnc(NC(=O)c3ccc4c(c3)OCCO4)o2)cc1,2.14%
4,CC(C)(C)CC(C)(C)NCC(O)COCCOc1ccc(Br)cc1 (configuration not stated),171% (active)
5,Cc1ccc(C(C)(C)C)c(OCCCCN2CCCC2)c1,8.62%
6,COC(=O)c1cc(S(=O)(=O)NC2CCN(Cc3ccccc3)CC2)cn1C,6.94%
7,CC(C)(C)c1ccc(S(=O)(=O)N2CCN(C(=O)c3cc(-c4ccc(Br)cc4)n[nH]3)CC2)cc1,2.7%
8,COc1cccc(-n2ccn(CC(=O)NCc3ccc(C)cc3)c(=O)c2=O)c1,14.3%
9,CCOc1ccc(-c2cc(C)n3nc(C(=O)Nc4ccc(C)c(C)c4)cc3n2)cc1,0.877%
10,COc1ccc(NC(=O)C2CCCN(S(=O)(=O)c3c(C)[nH]c(=O)[nH]c3=O)C2)c(OC)c1 (configuration not stated),3.17%
11,CC(O)CNCCOc1cccc(Oc2ccccc2)c1 (configuration not stated),4.04%
12,CCc1nc2ccc(C(=O)N3CCN(c4cc(Cl)ccc4C)CC3)cc2nc1CC,5.95%
13,CCCn1c2ccccc2c2cnn(CC(=O)NCCCN3CCCCC3CC)c(=O)c21 (configuration not stated),2.1% and -0.646%
14,Cc1ccc2[nH]c3c(c2c1)CN(C(=O)CN1CCN(c2ccccc2)CC1)CC3,0.149%
15,COc1ccc(C(CNCC(=O)Nc2ccccc2F)N(C)C)cc1 (configuration not stated),0.114%
16,CCC(=O)N1CCc2cc(S(=O)(=O)NC(Cc3ccccc3)C(=O)NCc3ccccc3)ccc21 (configuration not stated),0.429%
17,Cc1ccc(-c2nnc3c4ccccc4c(C)nn23)cc1NC(=O)c1cccc(Br)c1,-0.644%
18,CCC(=O)c1ccc(OCC(=O)N(CC)CC2COc3ccccc3O2)cc1 (configuration not stated),3.24%
19,COc1ccc(S(=O)(=O)NCc2cccn2Cc2cccc(C)c2)cc1Cl,33.8% (active)
